Calls of active or inactive are those of the source. Rule for the calls: active = hit-call score of the fitted dose curve at least 0.9, where 1 is the maximum; inactive = score below 0.9.
Legend:
[1] = read-out: Interleukin-8 (IL8), CXCL8 (gene 3576); assay: BSK_MyoF_IL8: BioMAP Diversity Plus: MyoF Assay for Interleukin-8 (IL8) Biomarker Activity (AID 2284261); conditions: primary human lung fibroblasts
How it was run: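 Lung fibroblasts (human primary) → chemical exposure → 24 h → IL-8 measured by ELISA. Signal increase scored versus DMSO control.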

Decorin, DCN (gene 1634) = assay: BSK_MyoF_Decorin: BioMAP Diversity Plus: MyoF Assay for Decorin Biomarker Activity (AID 2284265); conditions: primary human lung fibroblasts
How it was run: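 ELISA readout of decorin, 24 h post-dosing; primary human lung fibroblast (MyoF) culture; gain-of-signal fit vs DMSO baseline.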

[2] = BSK_MyoF_SRB: Viability Assessment in the BioMAP Diversity Plus: MyoF Assay (AID 2284267); conditions: primary human lung fibroblasts;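 note: total protein by SRB absorbance in parallel cultures as cytotoxicity measure; cells assessed 24 h after compound addition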
How it was run: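 Cytotoxicity read-out: after 10% TCA fixation, parallel human lung fibroblast cultures were stained with 0.1% SRB at 24 h post-dosing and read at 560 nm; DMSO served as baseline.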

[3] = read-out: Matrix Metallopeptidase 1 (MMP1), MMP1 (gene 4312); assay: BSK_MyoF_MMP1: BioMAP Diversity Plus: MyoF Assay for Matrix Metallopeptidase 1 (MMP1) Biomarker Activity (AID 2284268); conditions: primary human lung fibroblasts
How it was run: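 Cells: human lung fibroblasts. Exposure: 24 h chemical dosing. Detection: ELISA for MMP1. Analysis: upward fitting against DMSO negative control.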

[4] = read-out: Interferon-inducible T-cell alpha chemoattractant (ITAC), CXCL11 (gene 6373); assay: BSK_BE3C_ITAC: BioMAP Diversity Plus: BE3C Assay for Interferon-inducible T-cell alpha chemoattractant (ITAC) Biomarker Activity (AID 2284279); conditions: primary human bronchial epithelial cells
How it was run: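 The assay measures I-TAC levels by ELISA in human primary bronchial epithelial cell cultures 24 hours after chemical treatment. Values reflect signal increase over the DMSO baseline.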

[5] = read-out: Interleukin-8 (IL8), CXCL8 (gene 3576); assay: BSK_BE3C_IL8: BioMAP Diversity Plus: BE3C Assay for Interleukin-8 (IL8) Biomarker Activity (AID 2284280); conditions: primary human bronchial epithelial cells
How it was run: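 Primary human bronchial epithelial cells (BE3C system) were exposed to test chemical for 24 h, and IL-8 levels were then measured by ELISA. Activity was fitted in the positive (gain-of-signal) direction against a DMSO negative-control baseline.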

[6] = read-out: Epidermal growth factor receptor (EGFR), EGFR (gene 1956); assay: BSK_BE3C_EGFR: BioMAP Diversity Plus: BE3C Assay for Epidermal growth factor receptor (EGFR) Biomarker Activity (AID 2284281); conditions: primary human bronchial epithelial cells
How it was run: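 Human primary bronchial epithelial cells were exposed to compound for 24 h, and cell-surface EGFR was then quantified by ELISA. Activity was fitted in the positive direction against the DMSO vehicle baseline.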

KRT18 (gene 3875) = assay: BSK_BE3C_Keratin818: BioMAP Diversity Plus: BE3C Assay for Keratin 818 Biomarker Activity (AID 2284282); conditions: primary human bronchial epithelial cells
How it was run: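 ELISA readout of Keratin 8/18 in human primary bronchial epithelial cultures after 24 h chemical exposure, DMSO baseline. Parallel SRB staining (0.1%, TCA-fixed, 560 nm) served as cytotoxicity check.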

Measured: AC50

CC(C)(C)c1ccc(O)c(O)c1
active: [2] 33.5 µM
inactive: [1] | Decorin, DCN (gene 1634) | [3]

O=C(NCc1ncc(C(F)(F)F)cc1Cl)c1c(Cl)cccc1Cl
inactive: [1] | Decorin, DCN (gene 1634) | [2] | [3]

CC1=NN(c2ccccc2)C(=O)C1
inactive: [1] | Decorin, DCN (gene 1634) | [2] | [3]

O=C(NO)c1ccccc1
inactive: [1] | Decorin, DCN (gene 1634) | [2] | [3]

NC(=NCCCCCCN=C(N)/N=C(\N)Nc1ccc(Cl)cc1)/N=C(\N)Nc1ccc(Cl)cc1
active: [1] 5.05 µM | Decorin, DCN (gene 1634) 9.05 µM | [2] 4.76 µM | [3] 9 µM

Oc1ccc(Cc2ccccc2O)cc1
inactive: [4] | [5] | [6] | KRT18 (gene 3875)

CCOC(=O)CN[C@@H](C(=O)N1CC[C@H]1C(=O)NCc1ccc(/C(N)=N/O)cc1)C1CCCCC1
inactive: [1] | Decorin, DCN (gene 1634) | [2] | [3]

CCCCC(CC)C(=O)OCCOCCOCCOCCOC(=O)C(CC)CCCC (stereo not given)
inactive: [1] | Decorin, DCN (gene 1634) | [2] | [3]

Cc1ccc(C(=O)c2ccccc2)cc1
inactive: [1] | Decorin, DCN (gene 1634) | [2]
active: [3] 38.7 µM

O=C1OC2(c3ccccc31)c1cc(I)c(O)c(I)c1Oc1c2cc(I)c(O)c1I
inactive: [2]
active: [1] 3.37 µM | Decorin, DCN (gene 1634) 2.56 µM | [3] 0.605 µM

Source: PubChem BioAssay (EPA / NIEHS)
